Among the data in PubChem BioAssay (NCI) are growth values, retold here.

This is part of a sample that, as a whole, favours compounds with a hit. Of some 83,000 tested, about 20% had one in any assay.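 Interpretation: 100, growth as untreated; towards 0, rising growth inhibition; 0, no net growth; 0 to -100, cell death. Compounds scoring below 10 were considered active.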 Values without a mark were called inactive. Calls of active or inactive are those of the source.

Among the test systems are NCI-H23 lung; NCI-H226 lung; NCI-H322M lung; HOP-62 NSCLC; NCI-H460 lung; HOP-92 NSCLC; NCI-H522 lung; A549/ATCC NSCLC; 786-0 renal; COLO 205 colon.
What all share (experiment): NCI-60 one-dose screen, 48 h (100 = growth as untreated, 0 = no growth, -100 = all killed)
Conditions in all cases: 10 µM unless noted

`S=c1nc2oc(-c3ccccc3)c(-c3ccccc3)c2c(/N=C\c2ccco2)[nH]1`: the growth in the assay with NCI-H23 lung was 88.2%; in the assay on NCI-H226 lung it was 102%; in the assay on NCI-H322M lung, 105%; in the assay with HOP-62 NSCLC, 82.5%; in the assay with NCI-H460 lung it was 115%; with HOP-92 NSCLC it was 92.4%. Also, the growth in the assay on NCI-H522 lung is 86.1%; in the assay on A549/ATCC NSCLC it was 95.3%; in the assay on 786-0 renal, 97%; in the assay with COLO 205 colon it was 120%.
Regarding `CN(C)c1ccc(-c2ccc3c(c2)c(-c2ccccc2)nc(=O)n3C)cn1`, the growth in the assay with NCI-H23 lung was 71%; in the assay with NCI-H226 lung it was 77.2%; with NCI-H322M lung, 60.9%; with HOP-62 NSCLC, 36.8%; with NCI-H460 lung, 19.7%; in the assay on HOP-92 NSCLC it was -45.4% (active). Moreover, the growth was 7.96% (active) in the assay on NCI-H522 lung, 45.8% with A549/ATCC NSCLC, 26.2% in the assay with 786-0 renal and 28.1% in the assay on COLO 205 colon.
With `C=CC(=O)Nc1ccc(Oc2nccc(Nc3nnc(-c4ccc(C)cc4)s3)n2)cc1`, the growth was 79.9% in the assay with NCI-H23 lung; 86.2% in the assay on NCI-H226 lung; 98.7% in the assay with NCI-H322M lung; 83.5% with HOP-62 NSCLC; 59.9% in the assay on NCI-H460 lung; 72.4% with HOP-92 NSCLC. In addition, the growth with NCI-H522 lung is 24.3%; in the assay with A549/ATCC NSCLC, 77%; in the assay on 786-0 renal it was 70.8%; in the assay with COLO 205 colon, 100%.
In the case of `COc1ccc(/C(C)=C(\c2ccc(Cl)cc2)c2ccc(OCCN3CCCCC3)cc2)cc1`, the growth in the assay with NCI-H23 lung was 57.9%; in the assay on NCI-H226 lung it was 89.4%; in the assay on NCI-H322M lung, 68.8%; in the assay with HOP-62 NSCLC, 68.6%; with NCI-H460 lung, 24.6%; in the assay on HOP-92 NSCLC, 70.3%. For the same molecule, the growth is 78.3% in the assay with NCI-H522 lung, 38.5% in the assay with A549/ATCC NSCLC, -5.84% (active) in the assay on 786-0 renal and -4.92% (active) in the assay with COLO 205 colon.
Regarding `Cc1ccc(C)c(/C=C2\CN(C(=O)OC(C)(C)C)C/C(=C\c3cc(C)ccc3C)C2=O)c1`, the growth was 49.7% in the assay with NCI-H23 lung; 89% in the assay with NCI-H226 lung; 93.9% in the assay with NCI-H322M lung; 93.4% with HOP-62 NSCLC; 45.3% in the assay with NCI-H460 lung; 91.3% in the assay with HOP-92 NSCLC. In addition, the growth was 46.1% in the assay with NCI-H522 lung, 80.5% with A549/ATCC NSCLC, 74.5% in the assay with 786-0 renal and 30.9% in the assay on COLO 205 colon.
For `COc1cccc(CNc2c3ccccc3nc3ccccc23)c1`, the growth in the assay on NCI-H23 lung is 37.3%; with NCI-H226 lung, 48.1%; with NCI-H322M lung it was 44%; with HOP-62 NSCLC, 46.5%; in the assay with NCI-H460 lung, 10%; in the assay with HOP-92 NSCLC, 25.5%. Moreover, the growth with NCI-H522 lung was 61.7%; in the assay with A549/ATCC NSCLC it was 30.2%; with 786-0 renal, 37.3%; in the assay with COLO 205 colon it was 9.63% (active).
In the case of `O=C(Nc1cnc(Nc2ccc(N3CCOCC3)nc2)nc1Oc1ccc(C(F)(F)F)cc1)c1ccncc1`, the growth is 70% in the assay with NCI-H23 lung; 92.8% with NCI-H226 lung; 87.3% in the assay on NCI-H322M lung; 93.1% with HOP-62 NSCLC; 74.3% in the assay with NCI-H460 lung; 94.1% with HOP-92 NSCLC. Also, the growth in the assay with NCI-H522 lung was 82.8%; with A549/ATCC NSCLC, 80.5%; with 786-0 renal, 96.8%; in the assay with COLO 205 colon it was 99.8%.
For the molecule `Clc1ccc(-c2cc(-c3ccccc3)nc(NCCNc3ccnc4cc(Cl)ccc34)n2)cc1`, the growth with NCI-H23 lung is 74.3%; in the assay on NCI-H226 lung it was 78.5%; with NCI-H322M lung, 44.6%; in the assay on HOP-62 NSCLC, 81.2%; in the assay with NCI-H460 lung, -51.6% (active); in the assay with HOP-92 NSCLC, 31.8%. Besides, the growth is -35.9% (active) in the assay on NCI-H522 lung, 36.3% in the assay with A549/ATCC NSCLC, -90.9% (active) in the assay on 786-0 renal and -81.2% (active) in the assay on COLO 205 colon.
On to `O=C(CCCCCCN1CC(=O)N2[C@H](c3ccc(Br)cc3)c3[nH]c4ccccc4c3C[C@@H]2C1=O)NO`, for which the growth in the assay on NCI-H23 lung is 53%; in the assay on NCI-H226 lung, 80.2%; in the assay with NCI-H322M lung, 50.3%; with HOP-62 NSCLC, 52.2%; in the assay on NCI-H460 lung, 44.7%; in the assay with HOP-92 NSCLC, 31.3%. For the same molecule, the growth is 26.9% in the assay with NCI-H522 lung, 80% with A549/ATCC NSCLC, 89.1% in the assay with 786-0 renal and 38.7% with COLO 205 colon.
For the molecule `COc1ccc(-c2nn(-c3ccccc3)cc2/C=C/C(=O)NNC(=O)Nc2ccc(C)cc2)cc1`, the growth in the assay with NCI-H23 lung is 102%; with NCI-H226 lung, 97.2%; with NCI-H322M lung, 99.6%; in the assay on HOP-62 NSCLC, 102%; with NCI-H460 lung it was 102%; in the assay with HOP-92 NSCLC, 102%. In addition, the growth in the assay with NCI-H522 lung was 89.4%; in the assay with A549/ATCC NSCLC it was 94.8%; with 786-0 renal, 101%; in the assay on COLO 205 colon, 103%.
Turning to `O=S(=O)(NCCNc1nccc(-c2c(-c3cccc(O)c3)nc3occn23)n1)c1ccc(Br)cc1`, the growth in the assay with NCI-H23 lung is 53.2%; with NCI-H226 lung, 37.1%; in the assay with NCI-H322M lung, 42.3%; in the assay on HOP-62 NSCLC it was 45.2%; in the assay on NCI-H460 lung, 31.2%; in the assay with HOP-92 NSCLC, 33.2%. Moreover, the growth in the assay on NCI-H522 lung was 24.5%; in the assay with A549/ATCC NSCLC, 20.9%; with 786-0 renal, 45.8%; with COLO 205 colon it was 18.4%.
In the case of `O=C(CC(=O)Nc1cccc(C(=O)O)c1)Nc1cccc(C(=O)O)c1`, the growth was 107% with NCI-H23 lung; 112% with NCI-H226 lung; 105% in the assay on NCI-H322M lung; 88.3% with HOP-62 NSCLC; 100% in the assay with NCI-H460 lung; 99.7% with HOP-92 NSCLC. Also, the growth in the assay with NCI-H522 lung is 78%; with A549/ATCC NSCLC, 85.8%; in the assay on 786-0 renal, 98%; in the assay with COLO 205 colon it was 100%.
In the case of `CCN1C2CCC1/C(=C\c1ccc(F)cc1)C(=O)/C2=C/c1ccc(F)cc1`, the growth in the assay on NCI-H23 lung was 29.2%; in the assay with NCI-H226 lung it was 51.6%; in the assay on NCI-H322M lung it was 42.9%; with HOP-62 NSCLC it was 46%; in the assay on NCI-H460 lung, 46.4%; with HOP-92 NSCLC, 38.1%. Moreover, the growth was 36.7% in the assay on NCI-H522 lung, 52.6% with A549/ATCC NSCLC, 42.5% with 786-0 renal and 20.7% with COLO 205 colon.
